Data as given in PubChem BioAssay AID1159580 (chemical genetic matrix, 2015).
Values joined by “and” are separate entries in the source; they are usually repeats but may differ in a detail not shown here. Identical values can stand only once. Among all 5,500 compounds or so, about 2,000 (36%) were called active. Inconclusive results (about 18%) are left out. Cut-off read from the data, not from the text of the source: active = normalized growth mostly below about 0.91 (no sharp cut-off); inconclusive = no clear call, values can overlap the other calls; inactive = mostly above about 0.92. The list shows a part of the results.

Assay: chemical genetic growth profiling, strain panel (AID 1159580);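 note: tested at 20 µM; growth read once vehicle control cultures reached saturation at 30 °C; 1 = growth at the plate median or of vehicle wells; lower values mean less growth of the strain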
Details: growth OD

Measured: normalized growth

ClC1=C(Cl)C2(Cl)C3C4CC(C5OC45)C3C1(Cl)C2(Cl)Cl (configuration not stated)
inactive: S. cerevisiae deletion strains, locus YAL013W, strain DEP1, stronger effect = lower value 0.992 | S. cerevisiae deletion strains, locus YBR021W, strain FUR4, stronger effect = lower value 0.948 and 0.959 | S. cerevisiae deletion strains, locus YBR229C, strain ROT2, stronger effect = lower value 0.997 and 1 | S. cerevisiae deletion strains, locus YCL029C, strain bik1, stronger effect = lower value 0.967 and 1.02 | S. cerevisiae deletion strains, locus YDL035C, strain GPR1, stronger effect = lower value 0.981 and 0.974 | S. cerevisiae deletion strains, locus YDL074C, strain BRE1, stronger effect = lower value 1.03 | S. cerevisiae deletion strains, locus YDL101C, strain DUN1, stronger effect = lower value 0.993 and 1 | S. cerevisiae deletion strains, locus YDL134C, strain PPH21, stronger effect = lower value 0.998 and 0.988 | S. cerevisiae deletion strains, locus YDL185W, strain tfp1, stronger effect = lower value 0.996 and 1.03 | S. cerevisiae deletion strains, locus YDL192W, strain arf1, stronger effect = lower value 0.986 and 1.01 | S. cerevisiae deletion strains, locus YDR101C, strain arx1, stronger effect = lower value 0.973 and 1.01 | S. cerevisiae deletion strains, locus YDR150W, strain NUM1, stronger effect = lower value 1 and 0.976 | S. cerevisiae deletion strains, locus YDR162C, strain NBP2, stronger effect = lower value 0.999 and 0.969 | S. cerevisiae deletion strains, locus YDR318W, strain mcm21, stronger effect = lower value 0.983 and 1.01 | S. cerevisiae deletion strains, locus YDR388W, stronger effect = lower value 0.97 and 1.01 | S. cerevisiae deletion strains, locus YDR502C, strain sam2, stronger effect = lower value 0.983 and 1 | S. cerevisiae deletion strains, locus YEL061C, strain CIN8, stronger effect = lower value 1 | S. cerevisiae deletion strains, locus YER110C, stronger effect = lower value 0.971 and 1.02 | S. cerevisiae deletion strains, locus YER155C, strain BEM2, stronger effect = lower value 0.982 and 1.01 | S. cerevisiae deletion strains, locus YER167W, strain BCK2, stronger effect = lower value 0.976 and 0.99 | S. cerevisiae deletion strains, locus YGL078C, strain dbp3, stronger effect = lower value 0.978 and 1.01 | S. cerevisiae deletion strains, locus YGL086W, strain mad1, stronger effect = lower value 0.983 and 1.01 | S. cerevisiae deletion strains, locus YGL248W, strain PDE1, stronger effect = lower value 1 and 1.01 | S. cerevisiae deletion strains, locus YGR078C, strain PAC10, stronger effect = lower value 1 and 1.01 | S. cerevisiae deletion strains, locus YGR135W, strain pre9, stronger effect = lower value 0.988 and 0.995 | S. cerevisiae deletion strains, locus YGR229C, strain SMI1, stronger effect = lower value 0.971 | S. cerevisiae deletion strains, locus YGR252W, strain gcn5, stronger effect = lower value 0.968 and 0.972 | S. cerevisiae deletion strains, locus YHR030C, strain SLT2, stronger effect = lower value 0.99 and 1.04 and 1.01 | S. cerevisiae deletion strains, locus YHR079C, strain IRE1 (second series), stronger effect = lower value 0.971 and 1.01 | S. cerevisiae deletion strains, locus YHR079C, strain IRE1, stronger effect = lower value 1.01 | S. cerevisiae deletion strains, locus YHR094C, strain hxt1, stronger effect = lower value 0.974 and 1.01 | S. cerevisiae deletion strains, locus YHR129C, strain ARP1, stronger effect = lower value 0.998 and 1.02 | S. cerevisiae deletion strains, locus YHR200W, strain rpn10, stronger effect = lower value 0.978 and 1.02 | S. cerevisiae deletion strains, locus YIL066C, strain RNR3, stronger effect = lower value 1 and 0.968 | S. cerevisiae deletion strains, locus YIL073C, strain SPO22, stronger effect = lower value 0.919 and 1.08 | S. cerevisiae deletion strains, locus YIL125W, strain kgd1, stronger effect = lower value 0.985 and 1.01 | S. cerevisiae deletion strains, locus YIR030C, strain dcg1, stronger effect = lower value 0.979 and 1.02 | S. cerevisiae deletion strains, locus YJL095W, strain BCK1, stronger effect = lower value 1.02 and 1.05 and 1.06 | S. cerevisiae deletion strains, locus YJL134W, strain LCB3, stronger effect = lower value 0.982 and 1.01 | S. cerevisiae deletion strains, locus YJL168C, strain set2, stronger effect = lower value 0.98 and 1.01 | S. cerevisiae deletion strains, locus YJL187C, strain SWE1 (second series), stronger effect = lower value 0.991 and 1.02 | S. cerevisiae deletion strains, locus YJR043C, strain POL32, stronger effect = lower value 0.975 and 0.987 | S. cerevisiae deletion strains, locus YJR066W, strain TOR1, stronger effect = lower value 0.962 | S. cerevisiae deletion strains, locus YJR075W, strain HOC1, stronger effect = lower value 1 and 1.03 | S. cerevisiae deletion strains, locus YKL009W, strain mrt4, stronger effect = lower value 0.988 and 1.01 | S. cerevisiae deletion strains, locus YKL068W, stronger effect = lower value 0.986 and 1 | S. cerevisiae deletion strains, locus YKL085W, strain MDH1 (second series), stronger effect = lower value 0.983 and 0.995 | S. cerevisiae deletion strains, locus YKL085W, strain MDH1, stronger effect = lower value 0.983 and 0.995 | S. cerevisiae deletion strains, locus YKL190W, strain CNB1, stronger effect = lower value 1 and 0.986 | S. cerevisiae deletion strains, locus YKR001C, strain vps1, stronger effect = lower value 0.98 and 1.02 | S. cerevisiae deletion strains, locus YLR039C, strain RIC1, stronger effect = lower value 0.975 and 1.15 | S. cerevisiae deletion strains, locus YLR058C, strain SHM2, stronger effect = lower value 0.984 and 1.02 | S. cerevisiae deletion strains, locus YLR102C, strain apc9, stronger effect = lower value 0.984 and 1.01 | S. cerevisiae deletion strains, locus YLR113W, strain HOG1, stronger effect = lower value 0.937 | S. cerevisiae deletion strains, locus YLR262C, strain YPT6, stronger effect = lower value 0.953 and 1.24 | S. cerevisiae deletion strains, locus YLR268W, strain sec22, stronger effect = lower value 0.977 and 1.02 | S. cerevisiae deletion strains, locus YLR330W, strain CHS5, stronger effect = lower value 0.996 and 1.01 | S. cerevisiae deletion strains, locus YLR342W, strain FKS1 (second series), stronger effect = lower value 0.984 and 0.998 | S. cerevisiae deletion strains, locus YLR371W, strain rom2, stronger effect = lower value 0.97 and 1.02 | S. cerevisiae deletion strains, locus YLR418C, strain cdc73, stronger effect = lower value 0.964 and 0.976 | S. cerevisiae deletion strains, locus YML016C, strain PPZ1, stronger effect = lower value 0.996 and 1 | S. cerevisiae deletion strains, locus YML032C, strain rad52, stronger effect = lower value 0.967 and 0.998 | S. cerevisiae deletion strains, locus YML124C, strain tub3, stronger effect = lower value 0.973 and 1.01 | S. cerevisiae deletion strains, locus YMR078C, strain ctf18, stronger effect = lower value 0.973 and 1.01 | S. cerevisiae deletion strains, locus YMR223W, strain ubp8, stronger effect = lower value 0.975 and 1.01 | S. cerevisiae deletion strains, locus YMR263W, strain SAP30, stronger effect = lower value 1.01 | S. cerevisiae deletion strains, locus YMR307W, strain GAS1, stronger effect = lower value 0.909 and 0.97 | S. cerevisiae deletion strains, locus YNL067W, strain RPL9B, stronger effect = lower value 0.999 and 1.04 | S. cerevisiae deletion strains, locus YNL128W, strain TEP1, stronger effect = lower value 0.994 and 1.02 | S. cerevisiae deletion strains, locus YNL153C, strain GIM3, stronger effect = lower value 0.999 and 1.03 | S. cerevisiae deletion strains, locus YNL183C, strain NPR1, stronger effect = lower value 0.948 | S. cerevisiae deletion strains, locus YNL233W, strain BNI4, stronger effect = lower value 0.994 and 1.06 | S. cerevisiae deletion strains, locus YNL250W, strain rad50, stronger effect = lower value 0.965 and 1 | S. cerevisiae deletion strains, locus YNL271C, strain bni1, stronger effect = lower value 0.975 and 1.01 | S. cerevisiae deletion strains, locus YNL298W, strain CLA4, stronger effect = lower value 0.97 and 1.01 | S. cerevisiae deletion strains, locus YNL307C, strain MCK1, stronger effect = lower value 0.947 and 1.02 | S. cerevisiae deletion strains, locus YNL322C, strain KRE1, stronger effect = lower value 0.998 | S. cerevisiae deletion strains, locus YNR052C, strain pop2, stronger effect = lower value 0.965 and 1.01 | S. cerevisiae deletion strains, locus YOL006C, strain TOP1, stronger effect = lower value 1.01 | S. cerevisiae deletion strains, locus YOL012C, strain htz1 0.925 and 0.987 | S. cerevisiae deletion strains, locus YOL147C, strain pex11, stronger effect = lower value 0.966 and 1.02 | S. cerevisiae deletion strains, locus YOR061W, strain CKA2, stronger effect = lower value 0.998 and 1 | S. cerevisiae deletion strains, locus YOR069W, strain VPS5, stronger effect = lower value 0.995 and 1.01 | S. cerevisiae deletion strains, locus YOR136W, strain idh2, stronger effect = lower value 0.974 and 1.02 | S. cerevisiae deletion strains, locus YOR144C, strain elg1, stronger effect = lower value 0.97 and 1 | S. cerevisiae deletion strains, locus YOR184W, strain ser1, stronger effect = lower value 0.967 and 1.01 | S. cerevisiae deletion strains, locus YOR231W, strain MKK1, stronger effect = lower value 1.04 | S. cerevisiae deletion strains, locus YOR316C, strain cot1, stronger effect = lower value 0.976 and 1.01 | S. cerevisiae deletion strains, locus YPL055C, strain LGE1, stronger effect = lower value 0.999 | S. cerevisiae deletion strains, locus YPL241C, strain CIN2, stronger effect = lower value 0.999 and 1.01 | S. cerevisiae deletion strains, locus YPL256C, strain CLN2, stronger effect = lower value 1.04 | S. cerevisiae deletion strains, locus YPR119W, strain clb2, stronger effect = lower value 0.974 and 1.01 | S. cerevisiae deletion strains, locus YPR141C, strain kar3, stronger effect = lower value 0.969 and 1.01 | S. cerevisiae deletion strains, locus YPR163C, strain tif3, stronger effect = lower value 0.961 and 1.01 | S. cerevisiae deletion strains, locus YPR167C, strain met16, stronger effect = lower value 0.983 and 1.01 | S. cerevisiae deletion strains, strain wtn01, stronger effect = lower value 0.971 and 1.03 | S. cerevisiae strains, strain wild type, stronger effect = lower value 0.994 and 1.01
